Bioassay records (PubChem BioAssay)
Sampled rows, rich in hits. Any-hit rate of the full collection: about 2.3%.
Nrf2 block = blocks Nrf2 signaling; AID 504444; A549 ARE-Fluc reporter, luciferase luminescence, 18-24 h; Potency, µM (series often up to 46 µM), usual class: inhibitors; 360,000 compounds, 2.1% hits; further: nearly all actives have a fitted effect of over 60% in size
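Two sequential reads on A549 ARE_Fluc cells exposed to compound for 18-24 h: a CellTiter-Fluor fluorescence read for viability, then a luciferase luminescence read for Nrf2/ARE activity.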
Rango complex inh = inhibitors of Rango-importin beta complex formation; Potency, µM (top dose mostly 92.2 µM); AID 540263; Q14974; 340,000 compounds, 0.031% hits; Rango CFP/YFP FRET sensor + importin beta, 45 min; calls by dose curve; further: nearly all actives have a fitted effect of over 15% in size
Target sequence (Q14974 whole entry, looked up): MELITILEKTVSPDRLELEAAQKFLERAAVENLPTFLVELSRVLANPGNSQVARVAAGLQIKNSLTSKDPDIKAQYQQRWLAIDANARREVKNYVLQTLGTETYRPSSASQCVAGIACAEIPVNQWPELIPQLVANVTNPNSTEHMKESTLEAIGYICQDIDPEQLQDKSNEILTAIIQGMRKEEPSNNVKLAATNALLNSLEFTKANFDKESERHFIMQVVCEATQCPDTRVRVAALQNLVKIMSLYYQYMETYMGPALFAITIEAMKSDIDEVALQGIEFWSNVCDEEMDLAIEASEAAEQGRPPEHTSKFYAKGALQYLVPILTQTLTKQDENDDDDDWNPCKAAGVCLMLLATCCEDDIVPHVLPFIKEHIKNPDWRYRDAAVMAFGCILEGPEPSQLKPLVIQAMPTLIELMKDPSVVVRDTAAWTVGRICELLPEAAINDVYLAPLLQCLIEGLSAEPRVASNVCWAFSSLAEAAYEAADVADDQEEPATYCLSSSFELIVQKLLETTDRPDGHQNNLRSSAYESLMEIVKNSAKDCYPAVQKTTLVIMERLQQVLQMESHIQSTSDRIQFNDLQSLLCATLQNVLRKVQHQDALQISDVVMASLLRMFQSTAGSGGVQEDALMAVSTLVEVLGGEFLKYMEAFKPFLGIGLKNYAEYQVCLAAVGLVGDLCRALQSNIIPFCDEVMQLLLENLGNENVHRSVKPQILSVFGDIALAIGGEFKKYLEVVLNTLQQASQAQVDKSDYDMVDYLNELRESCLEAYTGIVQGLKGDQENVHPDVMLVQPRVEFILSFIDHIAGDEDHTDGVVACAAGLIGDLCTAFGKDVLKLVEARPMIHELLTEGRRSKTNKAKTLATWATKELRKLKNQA
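FRET biosensor (snurportin 1 IBB flanked by EYFP and cerulean), 50 nM, with compound 5 min, then 0.125 microM importin beta in PBS, 1 mM DTT, 0.02% Tween-20, 0.1% BSA. CFP/YFP ratio read after 45 min at room temperature; pre-read flags interference.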
Nrf2 ARE act = activates Nrf2 signaling; AREc32 ARE-luciferase reporter (MCF7-derived line), luminescence, 24 h; Potency, µM (highest dose often 46.1 µM), most hits filed as activators; 410,000 compounds, 0.31% hits; further: nearly all actives have a fitted effect of over 65% in size
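Steps: seed AREc32_Fluc cells (1000/well, 5% FBS OPTI-MEM); incubate overnight at 37 deg C; add 23 nL compound; incubate 24 hr; add Steady-Glo; hold 30 min RT; read luminescence.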
A549 tox-1 = A549 cytotoxicity, counter-screen for Nrf2 inhibitors; A549 ARE-Fluc cells, CellTiter-Fluor viability, 18-24 h; Potency, µM (top dose mostly 46 µM), hits mostly inhibitors; 390,000 compounds, 0.16% hits; AID 504648
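A549 ARE_Fluc cells in 5% FBS OPTI-MEM were exposed to compounds in concentration-response for 18-24 h at 37 deg C. Viability was read by CellTiter-Fluor fluorescence (Ex 405/Em 525) after 30 min, before the luciferase read.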
Rango dissoc inh = inhibitors of RanGTP-induced Rango-importin beta complex dissociation. O95149+P62826. Biochemical FRET Rango-importin beta, RanGTP-induced dissociation. Potency, µM (highest dose often 46.1 µM). 340,000 compounds, 0.071% hits; calls by dose curve; further: nearly all actives have a fitted effect of over 45% in size
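Compounds preincubate 5 min with complex of recombinant Rango and importin beta in PBS with 1 mM DTT. Ran (0.6 uM) loaded with 2 mM GTP plus 0.2 uM RCC1 starts dissociation; FRET is recorded 45 min later.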
FLuc enzyme inh = blocks purified firefly luciferase in Nrf2 counterscreen; purified firefly luciferase, luminescence inhibition; AID 720522; Potency, µM (doses to about 57.5 µM), usual class: inhibitors; 1,400 compounds, 4% hits; shares compounds with Nrf2 block; further: nearly all actives have a fitted effect of over 65% in size
A549 tox-2 = toxic to A549 ARE-Fluc cells in Nrf2 counterscreen | shares compounds with Nrf2 block | A549 ARE-Fluc cells, cytotoxicity counterscreen | Potency, µM (doses to about 46.1 µM), usual class: inhibitors | 1,400 compounds, 2% hits;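 further: cells exposed to compounds for 18 to 24 hours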
ARE-Fluc inh = reduces Nrf2 ARE reporter signal in A549 cells | A549 ARE-firefly luciferase reporter, luminescence | 1,400 compounds, 74% hits | Potency, µM (highest dose often 46.1 µM), actives largely listed as inhibitors | shares compounds with Nrf2 block | AID 720524; further: nearly all actives have a fitted effect of over 65% in size
Each line names hits and unclear results; the compound was inactive in the other large screens (follow-up assays come after a bar, where shown). Unless noted, the call rests on the fitted dose curve; in most records, active means well fitted curve in the direction sought with a large enough effect; inconclusive means small, poorly fitted or top-dose-only effect, or another doubt; inactive means no such curve, though single readings can be large; an effect the other way counts as inactive or inconclusive.

COc1ccc(NC(=O)c2cccc(Oc3ccc([N+](=O)[O-])cc3Cl)c2)cc1	Nrf2 block inconclusive, A549 tox-1 inconclusive
Cc1ccc2c(c1)[nH]c1c(N3CCN(Cc4ccccc4)CC3)ncnc12	Nrf2 block 8.2µM, A549 tox-1 inconclusive | FLuc enzyme inh inactive | A549 tox-2 inconclusive | ARE-Fluc inh 12µM
COc1ccc(NS(=O)(=O)c2cccc(NC(=O)c3ccc(S(=O)(=O)N4CCCCCC4)cc3)c2)cc1	Nrf2 block 5.8µM, A549 tox-1 inconclusive | FLuc enzyme inh inactive | A549 tox-2 inactive | ARE-Fluc inh 5.8µM
CCc1ccc(OC(C)c2nc(-c3ccc(-n4cccc4)cc3)no2)cc1 (centres undefined)	Nrf2 block 8.2µM (no result: Rango complex inh, Rango dissoc inh) | FLuc enzyme inh inactive | A549 tox-2 inactive | ARE-Fluc inh 8.2µM
Cc1ccc(CNc2c(C)c(C)nc3nncn23)cc1	Nrf2 block 3.7µM (no result: Rango complex inh, Rango dissoc inh) | FLuc enzyme inh inactive | A549 tox-2 inactive | ARE-Fluc inh 4.1µM
C=CCn1c(SCc2c(C)noc2C)nc2sc3c(c2c1=O)CCCC3	Nrf2 block 9.2µM, A549 tox-1 inconclusive | FLuc enzyme inh inactive | A549 tox-2 inactive | ARE-Fluc inh inconclusive
COC(=O)Nc1ccc(S(=O)(=O)N2CCCC(C(=O)N3CCCCC3)C2)cc1 (centres undefined)	Nrf2 block 16.4µM
Cc1cccc(NC(=O)CSc2ncnc3sc(C)c(C)c23)n1	Nrf2 block inconclusive, Rango complex inh inconclusive
COc1cccc2cc(C(=O)N3CC(C)OC(C)C3)c(=O)oc12 (centres undefined)	none
COc1ccccc1NC(=O)C1=C(C)Nc2nc(SCc3ccccc3)nn2C1c1cccc(O)c1 (centres undefined)	none (no result: Rango complex inh, Rango dissoc inh)
Cc1c(C(C)NC(=O)c2cc(COc3cccc4cnccc34)on2)cnn1C (centres undefined)	Nrf2 block 8.2µM | FLuc enzyme inh inactive | A549 tox-2 inactive | ARE-Fluc inh 7.3µM
Cc1nn(C)c(C)c1CN(C)S(=O)(=O)c1ccc2ccccc2c1	Nrf2 block 2.5µM, Rango complex inh inconclusive, Rango dissoc inh inconclusive | FLuc enzyme inh inactive | A549 tox-2 inactive | ARE-Fluc inh 1.2µM
CCOC(=O)[C@H]1[C@H]2COc3ccc(Br)cc3[C@@H]2N2C(=O)CN(Cc3ccc(Cl)cc3)C(=O)[C@@]12C	none
O=C(Nc1ncc(Cc2cccc(C(F)(F)F)c2)s1)c1ccc(-c2cccc([N+](=O)[O-])c2)o1	Nrf2 block 2.6µM | FLuc enzyme inh inactive | A549 tox-2 inactive | ARE-Fluc inh 5.2µM
COc1ccc(CCNc2c(C)c(C)nc3ncnn23)cc1	Nrf2 block 1µM, A549 tox-1 inconclusive | FLuc enzyme inh inactive | A549 tox-2 inactive | ARE-Fluc inh 2.1µM
CCCn1c(=O)c(C(=O)NCC2CCCO2)c(O)c2ccccc21 (centres undefined)	none
Cc1cc(NS(=O)(=O)c2ccc(NC(=O)c3ccc([N+](=O)[O-])cc3)cc2)nc(C)n1	none (no result: Nrf2 block, Rango complex inh, A549 tox-1, Rango dissoc inh)
CC12CCC(=O)C=C1CCC1C2C(O)CC2(C)C1CCC2(O)C(=O)COC(=O)COCC(=O)O (centres undefined)	Nrf2 block 0.29µM | FLuc enzyme inh inactive | A549 tox-2 inactive | ARE-Fluc inh 0.073µM
c1csc(CNc2ncnc3sccc23)c1	Nrf2 block 5.8µM | FLuc enzyme inh inactive | A549 tox-2 inactive | ARE-Fluc inh 7.3µM
CC(C)Oc1cccc(C(=O)C2CCCN(Cc3cnc(N4CCOCC4)s3)C2)c1 (centres undefined)	Nrf2 block 9.2µM | FLuc enzyme inh inactive | A549 tox-2 inactive
CCOC(=O)OCC(=O)C1(O)CCC2C3CCC4=CC(=O)CCC4(C)C3C(O)CC21C (centres undefined)	Nrf2 block 0.21µM | FLuc enzyme inh inactive | A549 tox-2 inactive
CCC(=O)NC(c1cccs1)c1cc([N+](=O)[O-])c2cccnc2c1OC (centres undefined)	none (no result: Nrf2 block, Rango complex inh, A549 tox-1, Rango dissoc inh)
CC1Cc2cc(S(=O)(=O)N3CCN(c4cccc(Cl)c4)CC3)ccc2N1C(=O)C1CC1 (centres undefined)	Nrf2 block inconclusive
O=C(CSc1nnc(-c2cccnc2)s1)Nc1ccnc2ccccc12	Nrf2 block 4.1µM | FLuc enzyme inh inactive | A549 tox-2 inactive | ARE-Fluc inh 5.2µM
CC1=[N+](C)c2c(ccc3cccnc23)C1(C)C	Nrf2 block 2.1µM, Rango complex inh inconclusive, A549 tox-1 inconclusive, Rango dissoc inh inconclusive | FLuc enzyme inh inactive | A549 tox-2 inactive | ARE-Fluc inh 2.6µM
COc1ccccc1NC(=O)C1=C(C)Nc2c(C(=O)Nc3ccc(F)cc3)cnn2C1c1ccc(Cl)cc1 (centres undefined)	none (no result: Rango complex inh, Rango dissoc inh)
COc1cc(NC(=O)c2cccc(COCC(F)(F)C(F)F)c2)cc(OC)c1OC	Nrf2 block 9.2µM | FLuc enzyme inh inactive | A549 tox-2 inactive | ARE-Fluc inh inactive
COc1ccc(-c2noc(-c3ccccc3OCC(=O)Nc3ccc(C(C)=O)cc3)n2)cc1	Nrf2 block inconclusive (no result: Rango complex inh, Rango dissoc inh)
Cc1ccc(S(=O)(=O)N2CCC(C(=O)Nc3ccc(C)c(Cl)c3)CC2)cc1	Nrf2 block inconclusive (no result: Rango complex inh, Rango dissoc inh) | FLuc enzyme inh inactive | A549 tox-2 inactive | ARE-Fluc inh 7.3µM
COc1ccc(N2CCN(C(=O)c3nn(C)c4c3CSc3ccccc3-4)CC2)cc1	none (no result: Rango complex inh, Rango dissoc inh)
CCCCCn1ncc2c3sc(C)cc3n(C)c2c1=O	Nrf2 block inconclusive (no result: Rango complex inh, Nrf2 ARE act, Rango dissoc inh)
COc1cc2c(oc(=O)c3cc(C)cc(OC)c32)c2c(C3OC(C)C(O)C(C)(O)C3O)ccc(O)c12 (centres undefined)	Nrf2 block 1.3µM, Rango complex inh inconclusive, A549 tox-1 5.8µM, Rango dissoc inh inconclusive | FLuc enzyme inh inactive | A549 tox-2 inconclusive | ARE-Fluc inh 1.8µM
Cc1ccc(NC(=O)C2CCN(S(=O)(=O)c3ccc4c(c3)NC(=O)C(C)S4)CC2)cc1Cl (centres undefined)	Nrf2 block 1.3µM, A549 tox-1 inconclusive | FLuc enzyme inh inactive | A549 tox-2 inactive | ARE-Fluc inh 9.2µM
CC(/C=N\NC(=O)Cn1c(C)nc2ccccc21)=C\c1ccccc1	Nrf2 block 8.2µM | FLuc enzyme inh inactive | A549 tox-2 inactive | ARE-Fluc inh 7.3µM
COc1ccc(-n2cc(C(=O)N(CCN(C)C)Cc3ccccc3)c3ccccc3c2=O)cc1	Nrf2 block inconclusive (no result: Rango complex inh, Rango dissoc inh)
COc1ccc(C2c3c(ncn(CCCc4ccccc4)c3=N)Oc3ccc4ccccc4c32)cc1OC (centres undefined)	none (no result: Rango complex inh, Nrf2 ARE act, Rango dissoc inh)
COc1ccc(Cn2c(CNS(=O)(=O)c3ccc(Cl)s3)nc3cccnc32)cc1	none (no result: Nrf2 block, Rango complex inh, Rango dissoc inh)
CCc1cc2c(SCC(=O)NC3CCCC3)ncnc2s1	none (no result: Nrf2 block, Rango complex inh, A549 tox-1, Rango dissoc inh)
O=C(COC(=O)c1n[nH]c(=O)c2ccccc12)Nc1ccccc1F	none
